Sampled rows, rich in hits. Any-hit rate of the full collection: about 6.5%.
Vaccinia mCherry: inhibitors of vaccinia virus infection (mCherry reporter signal); 0.63% of 310,000 active; Vaccinia virus mCherry reporter infection, fluorescence; Potency, µM (highest dose often 36.5 µM), for inactives: top-dose activity change, negative = inhibition, most hits filed as inhibitors; calls by dose curve; tested in A549 cells; further: potency means the concentration at half of the fitted maximal effect; nearly all actives have a fitted effect of over 35% in size
FMDV antiviral: blocks foot and mouth disease virus; Potency, µM (series often up to 57.9 µM), without a hit: at the highest dose activity change, negative = inhibition, most hits filed as inhibitors; 1.2% of 410,000 active; AID 1159524; FMDV antiviral cell-based qHTS; calls by dose curve; tested in HEK293T cells; further: read-out not given here; potency means the concentration at half of the fitted maximal effect; nearly all actives have a fitted effect of over 45% in size
VACV Venus inh: vaccinia inhibition (Venus reporter); Vaccinia virus Venus reporter expression, fluorescence; Potency, µM (titrated, usually from 36.5 µM), inactives show at the top dose activity change, negative = inhibition, most hits filed as inhibitors; 0.46% of 330,000 active; AID 720580; calls by dose curve; tested in A549 cells; further: potency means the concentration at half of the fitted maximal effect; nearly all actives have a fitted effect of over 30% in size
Lassa entry inh: Lassa virus entry inhibition | 1.2% of 300,000 active | Potency, µM (top dose mostly 37.9 µM), without a hit: at the highest dose activity change, negative = inhibition, hits mostly inhibitors | Lassa virus pseudotype entry inhibition, cell reporter; calls by dose curve; tested in HEK293 cells; further: potency means the concentration at half of the fitted maximal effect; nearly all actives have a fitted effect of over 50% in size
Marburg entry inh: blocks Marburg virus binding to or entry into cells | Marburg virus pseudotyped entry inhibition, cell reporter | Potency, µM (titrated, usually from 37.8 µM), for inactives: at the highest dose activity change, negative = inhibition, actives largely listed as inhibitors | 1.8% of 300,000 active; calls by dose curve; tested in HEK293 cells; further: potency means the concentration at half of the fitted maximal effect
HCMV inh: inhibitors of human cytomegalovirus. HFF cells, HCMV-luciferase reporter, 72 h; stronger effect = lower value. activity change, negative = inhibition, % at 57.5 µM. 4.5% of 410,000 active. AID 1259415; in the data active means activity change below about -60%; inconclusive means no clear call, values can overlap the other calls; inactive means above about -39%
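Two-dose cell screen: HFF monolayers treated with compounds and infected with luciferase-expressing HCMV at 1 PFU/cell, 72 h at 37C, then lysed for luciferase measurement.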
Starred values were filed as active, the others as inactive; i = inactive; ? = inconclusive; / = not tested or not shown; [ ] = dose if it differs, or a comment. On the % scale 0 is the no-effect control and ±100 the full control effect.

SMILES	Vaccinia mCherry	FMDV antiviral	VACV Venus inh	Lassa entry inh	Marburg entry inh	HCMV inh
COc1ccc(C(=O)Nc2ccc(S(=O)(=O)N3CCc4ccccc43)cc2)cc1	?	?	-27%	13µM*	?	-90*
CN(c1ccc(/C=C/c2ccccc2)cc1)P1(=O)NCCCO1 (stereo not given)	44%	/	6%	/	/	/
O=C(Nc1ccc2nsnc2c1)c1ccc2c(c1)OCO2	/	-2%	/	12µM*	?	140
Cc1ccc(C)c(Nc2nn3c(=O)c4ccc(C(=O)NCc5cccs5)cc4nc3s2)c1	?	-15%	?	?	/	-99*
Cc1cc(C)c[n+](C2=C([O-])c3ccccc3C(=O)/C2=N\S(=O)(=O)c2cccs2)c1	/	40µM*	/	/	/	0
CCCCN1CCC(COC(=O)c2cc(Cl)c(N)c3c2OCCO3)CC1	i	0%	-12%	/	11µM*	-21
Cc1cccc(-n2ncc3c2CCCC3NC(=O)c2ccncc2)c1C (stereo not given)	-12%	?	-28%	/	/	-79*
O=C(CSc1nnc(NC(=O)c2cccc(Br)c2)s1)NCC1CCCO1 (stereo not given)	i	28%	-10%	-15%	-7%	-98*
COc1ccc(-c2cnnc(N/N=C/c3ccc(O)c(O)c3)n2)cc1	-4%	-11%	-22%	4.6µM*	?	31
COc1ccc(N(C(=O)/C=C\C(=O)Nc2ccc(C)cc2)C(C(=O)NCc2ccco2)c2ccc(C)cc2)cc1 (stereo not given)	-13%	-10%	-18%	?	/	-30
CCCN(CCC)CC(O)Cn1cc(/C=C/C(=O)c2ccccc2)c2ccccc21 (stereo not given)	/	-19%	/	/	/	-27
CCC(=O)C1=C(c2ccccc2)N(C(=O)CC)n2c(nnc2-c2ccccc2)S1	-13%	-11%	-7%	-11%[46.1 µM]	/	-20
C=CCNC(=O)N1CCc2nc(-c3ccccc3)c3c(c2C1)CO[C@@H](C)C3	/	/	/	?	-29%[14.2 µM]	/
C=CCn1c(C(C)C)nc2ccccc21	-15%	-9%	-19%	-18%[46.1 µM]	-2%[46.1 µM]	-33
Cc1ccc(NC(=O)c2cnn3c2NC(c2ccccc2)=CC3c2ccccc2)cc1 (stereo not given)	-21%	-18%	-10%	-15%[46.1 µM]	/	?
CN(C)CC(C)(C)CNC(=O)c1cnn(-c2ncc3c(n2)-c2ccccc2CC3)c1-c1ccco1	-3%	-15%	-7%	/	/	/
Cc1ccc(NC(=O)CSC2=C(C#N)C(c3ccco3)C3=C(CCCC3=O)N2)cc1 (stereo not given)	11%	-5%	7%	?	?	7
CCOc1ccc(-n2cc(-c3ccccc3)c3c(NCCc4ccccc4)ncnc32)cc1	-14%	-10%	-10%	-21%[46.1 µM]	/	-10
CCOc1ccc(C(Nc2cccnc2)c2cc(Cl)c3cccnc3c2O)cc1 (stereo not given)	?	-14%	?	?	?	-94*
COC(=O)[C@@H]1[C@@H](CO)[C@@H]2Cn3c(ccc(Br)c3=O)[C@@H]2N1C(=O)CN(C)C	/	/	/	/	/	-2
Cc1ccc(C2=CC(c3ccc(N(C)C)cc3)n3nnnc3N2)cc1 (stereo not given)	?	-9%	-15%	/	/	-76*
O=[N+]([O-])c1cc(S(=O)(=O)C(F)(F)F)ccc1Sc1nc2ccccc2[nH]1	-28%	?	-12%	?	?	-103*
CCOC(=O)c1ccc(N2C(=O)c3[nH]nc(-c4ccc(C)cc4)c3C2c2cccc(F)c2)cc1 (stereo not given)	?	?	-22%	?	?	-99*
Cc1nn(-c2ccccc2)c(N2CCCC2)c1/C=N/NC(=O)c1cc2ccccc2cc1O	-30%	40µM*	-15%	5%	-7%	2
Cc1nc2ccccc2cc1OCc1ccccc1	/	-28%	/	-21%	-10%	-93*
SMILES	Vaccinia mCherry	FMDV antiviral	VACV Venus inh	Lassa entry inh	Marburg entry inh	HCMV inh
Cc1cc(O)cc(O)c1-c1onc(C(F)(F)F)c1-c1cscn1	/	?	?	-26%	?	-71*
O=C(COc1ccccc1Cl)Nc1ccc(N2CCCC2)cc1	/	-13%	/	/	/	3
N#Cc1cccc(-c2cc(NCc3cccs3)ncn2)c1	?	35%	-3%	/	/	/
O=C(CC(=O)c1cc(Cl)ccc1O)c1ccccc1	?	/	?	13µM*	?	-10
COc1ccc(-c2cc(-c3nc4ccccn4c3NCc3ccccc3)ccc2OC)cc1	?	3.5µM*	11µM*	/	/	-79*
Cc1ccc(Cl)cc1N1CCN(C(=O)C2CCCN(Cc3nc(-c4cccc(Cl)c4)oc3C)C2)CC1 (stereo not given)	i	?	-9%	-5%[46.1 µM]	-18%[46.1 µM]	-69*
O=C(/C=C\c1ccco1)Nc1cc([N+](=O)[O-])ccc1F	?	-6%	?	?	?	-87*
Cc1ccc(NC(=O)Nc2ccc3nc(N4CCN(C)CC4)cc(C)c3c2)cc1C	-27%	-2%	-22%	?	/	-100*
Oc1ccc(-c2[nH]ncc2-c2ccc(Br)cc2)c(O)c1	/	-13%	/	/	/	-22
CCOC(=O)c1cc(-c2ccccc2)n(CCC(=O)Nc2ccc(C(F)(F)F)cc2)c1C	-30%	?	-24%	?	/	-98*
O=C(Nc1ccc(Br)cn1)c1cnn2c1NC(=C1CC1)C=C2C(F)F	-22%	/	-27%	/	/	/
COc1cc(-c2nc(-c3cccc(Cl)c3)c(-c3ccccc3)[nH]2)cc(OC)c1OC	-25%	-17%	-14%	?	?	-33
COc1ccc2c(c1)O[C@@H](c1ccc3c(c1)OCO3)[C@H](OC(=O)NCCOc1ccccc1)C2=O	/	/	/	/	45%[14.2 µM]	/
CCCOc1cccc(C2c3c(oc4ccc(F)cc4c3=O)C(=O)N2Cc2ccc3c(c2)OCO3)c1 (stereo not given)	2%	83%	-2%	20%[46.1 µM]	?	-4
COc1ccc2[nH]cc(CCNc3nc(-c4cccnc4)nc4ccccc34)c2c1	/	-7%	/	/	/	/
Fc1cccc(F)c1-n1c(CN2CCCCC2)csc1=S	-23%	-25%	-20%	-13%[46.1 µM]	6.3µM*	-68*
CC(CC(=O)Nc1ccc(Cl)c(S(=O)(=O)N2CCOCC2)c1)c1ccccc1 (stereo not given)	-14%	?	?	-44%	?	-82*
CCN(C(=O)CCS(=O)(=O)c1cc2c(cc1C)NC(=O)CO2)c1cccc(C)c1	6%	-7%	5%	12%[46.1 µM]	/	-103*
CCC(Sc1nc2nccnc2c(=O)n1Cc1ccc(OC)cc1)C(=O)NC1CCCCC1 (stereo not given)	-20%	7.1µM*	-7%	9%[46.1 µM]	/	-29
Cn1c(SCC(=O)N2CCCC2)nc2ccccc21	i	21%	-2%	1%[46.1 µM]	11%[46.1 µM]	-8
OC(c1ccccc1)(c1nc(-c2ccc3ccccc3c2)cs1)C(F)(F)F (stereo not given)	-15%	3%	8%	/	/	-83*

High-throughput results from PubChem.
